Compound activity (PubChem BioAssay)
An excerpt weighted towards active compounds, which were near 10% of everything screened.
LMNA splice mod: qHTS Assay for Modulators of Lamin A Splicing; HeLa LMNA splicing GFP/RFP minigene ratio, 48 h; Potency, µM (series often up to 46.1 µM), for inactives: at the highest dose ratio change, negative = inhibition, actives largely listed as inhibitors; actives 0.01% (n = 200,000); active = well fitted inhibition curve with a large enough effect in the signal ratio, with a control signal flat, not every such curve was filed as active; inconclusive = small, poorly fitted or top-dose-only effect, or effect the other way, or a change in a side signal; the % refers to the signal ratio; also: potency is read from the fitted curve at half-maximal effect
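Read-out is the ratio of GFP to DsRed2 object intensity, acquired by 488 nm laser-scanning cytometry on HeLa lamin A-EGFP minigene reporter cells. Compound incubation 48 hrs at 37 °C in Opti-MEM with 2% FBS; DMSO 0.5% final.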
PNC assembly inh: High Content Assay for Compounds that inhibit the Assembly of the Perinucleolar Compartment. PC3M PTB-GFP, PNC prevalence imaging, 16 h; hits give low values. activity change (PNC), negative = inhibition, % at 10 µM. actives 3.1% (n = 140,000);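 active = readout at or below -70, meaning at least 70% loss of cells showing the perinucleolar compartment, a nuclear body marking cancer cells; inconclusive = readout between -30 and a set limit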;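 also: plate controls were DMSO wells for no effect and camptothecin positive control wells for full effect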
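Read-out is percentage of cells bearing a perinucleolar compartment, from automated 20x imaging of fixed, Hoechst-stained PC3M PTB-GFP cells. Cells were seeded 4 h, then exposed 16 h to compound (23 nl of library stock) in duplicate plates.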
ALDH1A1 block: qHTS Assay for Inhibitors of Aldehyde Dehydrogenase 1 (ALDH1A1); Purified ALDH1A1, NADH fluorescence, propionaldehyde substrate; actives 7.3% (n = 220,000); Potency, µM (highest dose often 75.3 µM), inactives show at the top dose activity, negative = inhibition, usual class: inhibitors; Aldehyde dehydrogenase 1A1 (Homo sapiens), P00352;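 also: potency is read from the fitted curve at half-maximal effect; plate controls were no enzyme wells and a reference inhibitor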
HPGD block: qHTS Assay for Inhibitors of HPGD (15-Hydroxyprostaglandin Dehydrogenase). purified HPGD, NADH fluorescence kinetic, PGE2 substrate. Potency, µM, for inactives: at the highest dose activity change, negative = inhibition, hits mostly inhibitors. actives 4.3% (n = 150,000); also: potency is read from the fitted curve at half-maximal effect
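NADH formation kinetics: reaction with 30 uM PGE2 and 1 mM NAD+ (final), 20 nM enzyme, Tris-HCl pH 8 with Tween 20, after 15 min compound preincubation at room temperature. Fluorescence change, last versus first of five reads.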
12-hLO inh: qHTS Assay for Inhibitors of 12-hLO (12-human lipoxygenase); Polyunsaturated fatty acid lipoxygenase ALOX12 (Homo sapiens), P18054; purified 12-hLO, xylenol orange hydroperoxide absorbance; Potency, µM (top dose mostly 57.1 µM), for inactives: at the highest dose activity change, negative = inhibition, actives largely listed as inhibitors; actives 0.12% (n = 150,000); active = well fitted inhibition curve with a large enough effect; inconclusive = small, poorly fitted or top-dose-only effect; also: potency is read from the fitted curve at half-maximal effect; nearly all actives have a fitted effect of over 55% in size
Target sequence (P18054 whole entry, looked up): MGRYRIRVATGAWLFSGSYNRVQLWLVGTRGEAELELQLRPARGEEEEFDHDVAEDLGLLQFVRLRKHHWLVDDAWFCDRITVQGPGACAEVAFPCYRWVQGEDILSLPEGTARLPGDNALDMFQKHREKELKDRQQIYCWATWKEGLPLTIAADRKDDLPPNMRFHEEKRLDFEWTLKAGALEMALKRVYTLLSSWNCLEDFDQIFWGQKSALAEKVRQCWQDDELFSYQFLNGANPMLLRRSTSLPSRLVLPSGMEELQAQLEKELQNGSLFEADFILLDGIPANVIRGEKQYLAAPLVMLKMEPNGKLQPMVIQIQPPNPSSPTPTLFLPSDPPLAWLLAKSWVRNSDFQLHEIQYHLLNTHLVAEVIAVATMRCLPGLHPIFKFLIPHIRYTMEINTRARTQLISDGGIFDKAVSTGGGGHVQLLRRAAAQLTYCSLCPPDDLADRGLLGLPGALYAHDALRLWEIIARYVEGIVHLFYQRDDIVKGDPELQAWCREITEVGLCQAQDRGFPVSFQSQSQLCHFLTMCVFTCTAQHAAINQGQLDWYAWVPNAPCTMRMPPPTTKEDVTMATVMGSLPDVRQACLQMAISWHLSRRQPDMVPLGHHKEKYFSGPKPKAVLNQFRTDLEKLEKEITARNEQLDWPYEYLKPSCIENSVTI
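Purified human 12hLO (150 nM), preincubated 15 min with compound, then 40 uM arachidonic acid for 30 min, room temperature, Hepes pH 7.0 with 0.01% Triton X-100. Hydroperoxide detected by ferrous iron/xylenol orange; 573/405 nm absorbance ratio gives reaction progress.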
An asterisk follows results filed as active; ? = inconclusive; nt = no result given; [ ] = dose if it differs, or a comment. Unless noted, calls follow the shape of the dose curve; as a rule, active = well fitted inhibition curve with a large enough effect (not every such curve was filed as active); inconclusive = small, poorly fitted or top-dose-only effect, or another doubt; inactive = no such curve, though single readings can be large or run the other way. Unless noted, % is scaled to controls: 0 for no effect and ±100 for the full control effect.

SMILES | LMNA splice mod | PNC assembly inh | ALDH1A1 block | HPGD block | 12-hLO inh
COc1ccc(S(=O)(=O)NCCCCNS(=O)(=O)c2ccc(OC)cc2)cc1 | -8.1% | 8.5 | 1.26µM* | -9.7% | -12.5%
Cc1cccc(NC(=O)CCn2nc(-c3ccccc3)c3ccccc3c2=O)c1 | -16.8%[46 µM] | nt | nt | nt | nt
Cc1nn(-c2ccccc2)c(Cl)c1C(=O)NCCN(C)C | nt | nt | -5.8% | nt | nt
COc1cccc(OC)c1C(=O)NC(=S)Nc1ccc2oc(=O)ccc2c1 | ? | -22.5 | ? | -8.3% | -0.6%
Cn1c(=O)cc(OCC(=O)NC2CCCCC2)c2ccccc21 | 15.3% | 14.0 | ? | -27.1% | -2.3%
CC(CCc1ccccc1)NC(=O)CN1CCN(c2ccc(O)cc2)CC1 (stereo unspecified) | nt | nt | 8.91µM* | nt | nt
Cc1occc1C(=O)Nc1sc2c(c1C(N)=O)CCCCC2 | ? | -23.4 | ? | -24.9% | -7.3%
CCOC(=O)c1ccc(COc2nc3ccccc3nc2-c2ccccc2NC(C)=O)o1 | 20.8% | -115.5* | 0.8% | -13.2% | -3.1%
C=CCn1cnc2c(nnn2-c2ccc(Cl)cc2)c1=O | -2.1%[46 µM] | nt | ? | nt | nt
c1ccc(-c2cccc(N3CCC4(CCNCC4)CC3)c2)cc1 | nt | nt | ? | -8.5% | -2.7%
Cc1cc2oc(=O)cc(CN3CCCc4ccccc43)c2cc1C | 14.9% | -0.7 | 25.1µM* | -18.4% | -19.1%
Fc1ccccc1C1c2cccn2CCN1C(=S)Nc1ccc(Br)cc1 (stereo unspecified) | ? | nt | 14.1µM* | nt | nt
CN(C)c1ccc(NC(=O)CSc2nc3ccccc3c(=O)n2C2CCCCC2)cc1 | ? | -9.4 | 7.08µM* | -18.3% | -10.2%
CCN(CC)C(=O)CSCc1cnn(-c2ccccc2)c1-n1cccc1 | ? | ? | 28.2µM* | -12.3% | 13.6%
CCOc1ccc(CC(=O)NCCc2csc(-c3ccc(C)cc3)n2)cc1 | 11.2%[46 µM] | nt | nt | nt | nt
CCOC(=O)c1cn(Cc2cccc(Cl)c2)nn1 | ? | -113.8* | 1.0% | -5.6% | 1.0%
O=C1OCCC1Sc1nnc(-c2ccco2)o1 (stereo unspecified) | -3.9% | -100.0* | 8.3% | -14.5% | 0.8%
Cc1ccc(-c2n[nH]c(=S)n2Cc2ccccc2)cc1 | 19.9% | -20.2 | ? | ? | -1.1%
Cc1cc(C)cc(OCC(=O)NCC2CCCO2)c1 (stereo unspecified) | 2.7% | 64.4 | -3.8% | 15.8µM* | -0.8%
COCC(=O)N1CCC2(CC1)CN(Cc1ccccc1OC)C2 | nt | nt | -1.4% | -11.4% | 0.5%
COC(=O)N1CCC[C@@]2(CCN(C(=O)Nc3cccc(C#N)c3)C2)C1 | nt | nt | -6.3% | -2.2% | 5.4%
O=C(CNC(=S)NC(=O)c1ccccc1Br)c1ccccc1 | nt | nt | 17.8µM* | nt | nt
CCOc1ccc(CNC(=O)C2CCN(S(=O)(=O)c3cn(C)cn3)CC2)cc1 | 6.9%[46 µM] | nt | nt | nt | nt
COc1ccc(N2CC(NC(=O)/C=C\c3ccc4c(c3)OCO4)CC2=O)cc1OC (stereo unspecified) | 19.0%[46 µM] | nt | nt | nt | nt
COCCNCC(=O)NCC12CC3CC(CC(C3)C1)C2 | -6.4% | -22.3 | 28.2µM* | -5.7% | 1.8%
SMILES | LMNA splice mod | PNC assembly inh | ALDH1A1 block | HPGD block | 12-hLO inh
CCc1c(C)sc(NC(=O)c2cc(C)on2)c1C#N | 2.1% | 33.7 | ? | -16.1% | -1.2%
Cc1ccc(N/N=C(\C#N)C(N)=S)c(C)c1 | -2.6% | -5.9 | ? | 14.1µM* | -15.6%
Cc1cc(F)ccc1NC(=O)C(c1ccccc1)N1Cc2ccccc2C1=O (stereo unspecified) | 18.5%[46 µM] | nt | nt | nt | nt
Cc1ccc(C)c(NC(=O)CCc2c(C)nn(-c3ccc(N4CCCC4)nn3)c2C)c1 | -3.1%[46 µM] | nt | nt | nt | nt
O=C(COc1cccc(Br)c1)N/N=C1\CCCc2ccccc21 | -1.1%[46 µM] | nt | -1.5% | nt | nt
CSC1=NSC2=NC(=O)/C(=C/c3coc4ccc(O)cc4c3=O)C(=N)N12 | ? | ? | ? | 22.4µM* | -8.2%
CCn1c(SCC(=O)c2cc(OC)ccc2OC)nnc1C(C)C | 3.7% | -18.8 | 28.2µM* | -16.4% | -9.0%
O=C(CCC1CCCCC1)NC1=NCCS1 | -3.0% | -88.9* | -8.0% | -5.6% | -1.3%
COc1ccc(CN(C(=O)c2ccco2)c2ccc(C)cc2)cc1OC | ? | ? | 7.94µM* | -6.9% | -4.6%
